# Screening results: PubChem BioAssay, National Center for Advancing Translational Sciences (NCATS)
# Pf growth 96h: P. falciparum growth inhibition at 96 hour, primary screen for plastid delayed-death inhibitors | P. falciparum luciferase reporter growth, 96 h | Potency, µM (doses to about 28.7 µM), without a hit: at the highest dose activity change, negative = inhibition, actives largely listed as inhibitors | 6.9% of 320,000 active | AID 504834; active means well fitted inhibition curve with a large enough effect; inconclusive means small, poorly fitted or top-dose-only effect, or another doubt; inactive means no such curve, though single readings can be large or run the other way; further: potency means the concentration at half of the fitted maximal effect; on the % scale 0 is the no-effect control and ±100 the full control effect
#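 Plates of compound plus infected erythrocytes (2% hematocrit, 0.05% parasitemia final) incubate 96 hours, 37 C, 5% CO2. Detection reagent added; reduced luminescence from the parasites' luciferase reporter flags inhibition.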
# CHX counter: affects cycloheximide protein synthesis inhibition readout, counter-screen; cell reporter, cycloheximide protein synthesis inhibition counterscreen; max response, %; 12% of 300,000 active; AID 2314; in the data active means max response mostly above about 13%, no sharp cut-off; inactive means mostly below about 14%; further: read at 38.3 µM for the half of the compounds with a filed dose; 0% is about no effect
# Pf growth 48h: inhibits P. falciparum growth in the first generation, 48 h | Potency, µM (highest dose often 28.7 µM), for inactives: at the top dose activity change, negative = inhibition, actives largely listed as inhibitors | AID 504832 | P. falciparum luciferase growth in erythrocytes, 48 h | 5.9% of 310,000 active; active means well fitted inhibition curve with a large enough effect; inconclusive means small, poorly fitted or top-dose-only effect, or another doubt; inactive means no such curve, though single readings can be large or run the other way; further: potency means the concentration at half of the fitted maximal effect; on the % scale 0 is the no-effect control and ±100 the full control effect
#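 Parasite viability was followed by luminescence of a genomically integrated firefly luciferase. Cultures held 0.1% parasitemia at 2% hematocrit (final), incubated under 5% CO2 at 37 C.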
# Shiga inhibitor: inhibitors of Shiga toxin in Vero cells; Vero cells, Shiga toxin protein synthesis inhibition reporter; inhibition, % at 38.7 µM; 9.2% of 290,000 active; AID 2315; in the data active means inhibition mostly above about 28%, no sharp cut-off; inactive means mostly below about 43%; further: 0% is about no effect
# SARS PLpro yeast-1: inhibitors of SARS-CoV papain-like protease in yeast; 0.19% of 330,000 active; S. cerevisiae expressing SARS-CoV PLpro, growth rescue; AID 485353; Potency, µM (series often up to 32.9 µM), for the others: at the top dose activity, positive = growth rescue, most hits filed as activators; further: potency means the concentration at half of the fitted maximal effect; 0% is about no effect; nearly all actives have a fitted effect of over 55% in size
# NS1 function inh: blocks influenza NS1 protein function; Potency, µM (titrated, usually from 46.1 µM), without a hit: at the highest dose activity, positive = more growth; 0.4% of 270,000 active; further: potency means the concentration at half of the fitted maximal effect; actives are rising curves; nearly all actives have a fitted effect of over 50% in size
#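 Growth recovery, yeast-based: influenza A NS1 expressed in S. cerevisiae causes slow growth, and suppressors are detected by OD600. The parent strain without NS1 is used as positive control.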
# SARS PLpro yeast-2: Inhibits SARS-CoV PLP in yeast, hit validation. 19% of 1,000 active. AID 652038. yeast expressing SARS-CoV PLpro, growth phenotype rescue. shares compounds with SARS PLpro yeast-1. calls only; call rule not given here
# The depositor's hits bear a star; i = inactive; ? = inconclusive; / = not tested or not shown; + = active, no number; [ ] = dose if it differs, or a comment. Hits are enriched below; roughly 21% of the tested compounds scored in any of these assays. Unless noted, the call rests on the fitted dose curve.
SMILES,Pf growth 96h,CHX counter,Pf growth 48h,Shiga inhibitor,SARS PLpro yeast-1,NS1 function inh,SARS PLpro yeast-2
O=C(COc1ccc2oc(-c3ccco3)cc(=O)c2c1)N1CCCCC1,?,10,?,9,-1%,-6%,/
COC(=O)Nc1ccc(S(=O)(=O)Nc2ccc(O)cc2)cc1,45%,-5,?,-4,?,11%,i
S=C(NCc1ccccc1)N/N=C/c1cccs1,?,10,7.4µM*,12,5.6µM*,12%,+
COc1ccc(NC(=O)N2CCC(n3nnc4cc(C)ccc43)CC2)cc1,?,5,?,2,?,0%,i
CC1CN(C(=O)Cn2c(C(F)(F)F)nc3ccccc32)CC(C)O1 (stereo not drawn),-6%,-5,/,-19,?,0%,i
O=C(CSc1oc(-c2ccc(F)cc2)nc1S(=O)(=O)c1ccc(F)cc1)NCC1CCCO1 (stereo not drawn),/,4,-3%,-5,?,4%,i
O=C(N/N=C/C1CC=CCC1)c1ccc(Cl)cc1O (stereo not drawn),2.3µM*,28*,1%,51,11µM*,-13%,i
CN(C(=O)Cc1ccccc1OC(=O)c1ccccc1)c1ccccc1I,/,-2,/,-7,/,/,/
COc1ccccc1N(CC(=O)NC1CCCCC1)C(=O)CCC(=O)Nc1nccs1,?,8,?,-6,0%,4%,/
COc1ccc(OC)c(NC(=O)CSc2nc(N3CCOCC3)nc(N3CCOCC3)n2)c1,?,-3,0%,-10,1%,-2%,/
O=[N+]([O-])c1cccnc1Sc1ccc(Cl)cc1,10%,-7,/,24,-2%,3%,/
Cc1ccc(NC(=O)CCNS(=O)(=O)c2ccc(Br)cc2)cc1S(=O)(=O)N1CCOCC1,?,/,?,/,?,/,i
C/C(=N\NC(N)=S)c1ccc(Cl)s1,?,-2,-15%,-2,10µM*,-43%,?
Cc1cc(C(=O)N/N=C/c2cc(Cl)cc([N+](=O)[O-])c2O)c2ccccc2n1,-27%,4,14%,-11,2.2µM*,-52%,i
Oc1ccc2n[nH]nc2c1,-11%,-5,2%,-14,?,27%,i
CCN(CC)C(=O)c1cccc(NC(=O)C2=COCCO2)c1,9%,/,7%,/,2.2µM*,/,i
CC1(C)Cc2c(C#N)c(NCc3ccco3)nc(-c3ccco3)c2CO1,/,6,-26%,-14,?,-2%[9.22 µM],i
CN(C(=O)c1ccc(NC(=O)C2CCCN(C(=O)OC(C)(C)C)C2)cc1)C1CCCC1 (stereo not drawn),/,/,/,/,?,/,i
NC(=O)C1CCCN(C(=O)c2ccc3nc(Cc4cccc(Cl)c4)oc3c2)C1 (stereo not drawn),?,13,?,16,5%,3%,/
CCn1cnc2cc(NS(=O)(=O)c3ccc(C)cc3)ccc21,/,8,?,58,4%,18%,/
COC(=O)c1c(NS(=O)(=O)c2ccc(C)cc2)sc2c1CCC(C)C2 (stereo not drawn),-16%,-3,-13%,-4,?,-3%,+
COc1ccc(CCNC(=O)Cc2ccccc2)cc1OC,74%,-1,0%,/,-3%,0%,/
OC(COC1CCCCC1)CN1CCN(c2ccccc2)CC1 (stereo not drawn),/,-4,23%,6,3%,6%,/
COc1ccc(NC(=O)CSc2ccc3nnc(-c4cccnc4)n3n2)cc1OC,-5%,-1,-10%,14,-3%,1%,/
Cc1ccc2c(CSc3nnc4ccccn34)cc(=O)oc2c1C,-12%,17,34%,60*,3.5µM*,16%,i
SMILES,Pf growth 96h,CHX counter,Pf growth 48h,Shiga inhibitor,SARS PLpro yeast-1,NS1 function inh,SARS PLpro yeast-2
O=C(CNS(=O)(=O)c1ccc2ccccc2c1)OCc1csc(-c2ccccc2)n1,?,20*,-6%,19,3.2µM*,-17%,i
Cc1cc(NC(=O)c2cc([N+](=O)[O-])cc([N+](=O)[O-])c2C)no1,?,-3,-2%,20,-1%,7%,/
Cc1cc(C)cc(OCC(=O)OCC(=O)c2c(N)n(C)c(=O)n(C)c2=O)c1,/,-4,22%,-4,11%,12%,/
CCCCCN(C(=O)NC(=O)Nc1ccccc1C)S(=O)(=O)c1ccccc1,5%,7,43%,13,?,-10%,i
CC1CCCN(CC(O)COc2ccc(S(=O)(=O)N3CCCC3)cc2[N+](=O)[O-])C1 (stereo not drawn),?,/,?,/,7%,/,/
Cn1ncc(Cl)c1C(=O)N/N=C/c1ccccn1,-10%,20*,18%,32,?,-5%,+
CCC(CC)C(=O)Nc1ccccc1-n1cccc1,210%,-3,38%,2,2%,5%,/
CC(=O)Nc1nc(SCC(=O)Nc2nnc(C)s2)[nH]c(=O)c1NC(=O)c1cccs1,15%,12,9%,-15,-1%,/,/
CCc1ccc(CNC(=O)CCCn2nc(C)n3ccnc3c2=O)cc1,?,1,16%,-6,?,7%,i
Cc1ccc(OCC(=O)OC(C)C(=O)NC2CCCCC2C)cc1C (stereo not drawn),15%,/,17%,/,9%,/,/
CCc1nc(Nc2ccc(OC)c(OC)c2)c2nnn(Cc3ccccc3Cl)c2n1,-12%,-2,?,11,18µM*,3%,+
Cc1cccc(C)c1OCc1nc2ccccc2c(=O)n1/N=C/c1ccc(OCC(=O)O)cc1,-14%,12,-3%,39,-5%,10%,/
CCN1C(=O)c2cccc3c(S(=O)(=O)Nc4ccccc4OC)ccc1c23,310%,-3,?,-7,?,0%,i
O=C(c1ccc(-n2c(SCc3cccc(F)c3)nc3ccccc3c2=O)cc1)N1CCOCC1,31%,-5,?,-12,3.2µM*,12%,+
CCNc1nc(NCC)nc(N/N=C/c2ccc(O)c(O)c2)n1,?,2,-177%,-14,11µM*,-8%,i
